An excerpt weighted towards active compounds, which were near 2.3% of everything screened.
Tau fluor counter: counter-screen for tau fibril formation inhibitors. tau K18 P301L Alexa594 fluorescence, heparin fibrillization. Potency, µM (series often up to 57.7 µM), for the others: at the highest dose activity change, negative = decrease. actives 0.93% (n = 280,000). AID 1463; note: potency is the fitted concentration of half-maximal effect; nearly all actives have a fitted effect of over 55% in size
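Human K18 P301L tau (15 uM unlabeled plus 0.24 uM Alexa 594-labeled, final) in 100 mM sodium acetate pH 7 was mixed with compound and 20 uM heparin and incubated 6 hr at 37 C.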
Tau FP inhib: tau fibrillization inhibition (FP); AID 1468; P10636; actives 0.39% (n = 280,000); Potency, µM (top dose mostly 57.7 µM), without a hit: at the top dose activity, negative = inhibition, most hits filed as inhibitors; K18 P301L tau heparin fibrillization, Alexa594 FP, 6 h; note: potency is the fitted concentration of half-maximal effect; nearly all actives have a fitted effect of over 55% in size
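K18 P301L tau (15 uM unlabeled/0.24 uM Alexa 594-labeled, final) + compound + heparin 20 uM final; 100 mM NaOAc pH 7; 6 hr 37 C; ThT 30 uM final added, 1 hr RT; FP ex 555/em 632 nm.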
FBPA coupling cs: inhibits coupling enzyme system, counter-screen for aldolase hits | coupling enzyme system counterscreen, AmpLite Red fluorescence | activity change, negative = inhibition, % at 58.2 µM, hits read low | actives 0.67% (n = 290,000) | AID 2472; in the data active = activity change below about -30%
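First, compound is pin-transferred into glyceraldehyde-3-phosphate coupling-enzyme reagent at 57.5 uM final and held 10 min at RT. Next, substrate, coupling system and AmpLite Red are added. After 20 min RT, fluorescence (525/598 nm) is read.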
USP1 inh: USP1/UAF1 (human) deubiquitinase inhibition | AID 743255 | Potency, µM (highest dose often 57.1 µM), without a hit: at the highest dose activity change, negative = inhibition, usual class: inhibitors | actives 0.23% (n = 390,000) | recombinant USP1/UAF1, Ub-Rhodamine cleavage fluorescence; note: potency is the fitted concentration of half-maximal effect; nearly all actives have a fitted effect of over 60% in size
Target sequence (O94782 whole entry, looked up): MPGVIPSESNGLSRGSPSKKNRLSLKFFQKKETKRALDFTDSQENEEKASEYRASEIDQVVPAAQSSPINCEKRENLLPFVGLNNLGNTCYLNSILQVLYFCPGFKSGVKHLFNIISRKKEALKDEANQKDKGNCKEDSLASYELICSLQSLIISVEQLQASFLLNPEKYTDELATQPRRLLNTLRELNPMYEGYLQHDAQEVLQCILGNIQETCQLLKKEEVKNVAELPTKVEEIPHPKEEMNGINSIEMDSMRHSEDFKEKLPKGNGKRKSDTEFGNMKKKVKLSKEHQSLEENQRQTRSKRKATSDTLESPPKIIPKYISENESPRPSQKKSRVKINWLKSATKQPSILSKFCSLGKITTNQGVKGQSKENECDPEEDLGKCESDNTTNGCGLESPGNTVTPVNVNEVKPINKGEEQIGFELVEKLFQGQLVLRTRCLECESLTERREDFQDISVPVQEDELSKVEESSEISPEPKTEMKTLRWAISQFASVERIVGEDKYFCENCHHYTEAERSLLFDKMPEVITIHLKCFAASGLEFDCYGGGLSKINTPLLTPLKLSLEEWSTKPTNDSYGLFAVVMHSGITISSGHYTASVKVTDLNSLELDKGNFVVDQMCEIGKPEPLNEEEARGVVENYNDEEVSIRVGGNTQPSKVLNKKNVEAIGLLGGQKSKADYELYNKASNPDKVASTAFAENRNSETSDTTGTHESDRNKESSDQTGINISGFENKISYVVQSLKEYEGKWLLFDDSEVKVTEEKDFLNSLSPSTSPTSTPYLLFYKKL
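1 nM enzyme complex + cpd, 15 min RT; start with Ub-Rho 150nM final; kinetic fluorescence ex 480/em 540, 6 reads q60 s. Buffer 50mM HEPES pH 7.8, 0.5mM EDTA, 0.1 mg/ml BSA, 1mM TCEP, 0.01% Tween-20.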
Tau ThT inhib: blocks human tau fibril formation measured by thioflavin T. Potency, µM (series often up to 57.4 µM), without a hit: top-dose activity, negative = inhibition, usual class: inhibitors. actives 2.1% (n = 270,000). recombinant tau K18 P301L (four-repeat tau fragment), heparin-induced fibrillization, ThT fluorescence; note: potency is the fitted concentration of half-maximal effect; nearly all actives have a fitted effect of over 55% in size
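In this qHTS, human K18 P301L tau is incubated with compound and heparin for 6 hr at 37 C, and Thioflavin T fluorescence then reports fibril load.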
An asterisk follows results filed as active; ? = inconclusive; . = no result shown; [ ] = another dose, or the depositor's remark. Unless noted, calls come from the whole dose curve; as a rule, active = well fitted curve in the direction sought with a large enough effect; inconclusive = small, poorly fitted or top-dose-only effect, or another doubt; inactive = no such curve, though single readings can be large; an effect the other way counts as inactive or inconclusive. % is set by controls: 0 for no effect and ±100 for the full control effect.

SMILES | Tau fluor counter | Tau FP inhib | FBPA coupling cs | USP1 inh | Tau ThT inhib
CCOc1ccc(NS(=O)(=O)c2ccc3[nH]cc(C(=O)NCc4ccco4)c(=O)c3c2)cc1 | ? | 15.8µM* | . | -13.2% | 10.5%
COc1ccc(C(=O)c2sc(Nc3cccc(OC)c3)c(C(=O)Nc3cccc(C)c3C)c2N)cc1 | ? | -7.8% | 6.2 | -3.0% | 17.8µM*
Cc1ccsc1/C=N/NC(=O)CSCc1ccc(Cl)cc1 | -28.9% | -9.2% | -34.3* | -30.2% | -14.9%
COc1cccc(N2CC(NC(=O)c3ccco3)CC2=O)c1 (centres undefined) | -11.8% | -12.6% | . | -21.2% | -7.0%
COc1ccc(-c2cc(C(F)(F)F)c3c(=O)n(-c4ccccc4)[nH]c3n2)cc1 | ? | 8.4% | 4.0 | -8.0% | 8.91µM*
CN(C)c1ccc(NC(=S)NC(=O)/C=C/c2ccc(Cl)cc2)cc1 | ? | -6.3% | 2.1 | -18.5% | 10µM*
O=c1cc(-c2ccc(Cl)c(Cl)c2)[nH][nH]1 | ? | ? | 3.9 | -7.8% | 3.16µM*
O=Cc1cn(CC(O)CN2CCCCC2)c2ccccc12 (centres undefined) | 1.1% | 8.4% | 3.9 | -15.7% | 0.0%
O=C(NC1CC(=O)N(c2ccc(F)cc2)C1)c1ccc(S(=O)(=O)N2CCOCC2)cc1 (centres undefined) | 0.7% | -9.3% | . | 2.0% | 8.8%
c1ccc(SC23CC4CC(CC(C4)C2)C3)nc1 | . | . | . | -4.3% | .
CC1=CC(C)(C)NC(=S)N1c1cccc2ccccc12 | -3.0% | 5.2% | -3.3 | -18.2% | -7.0%
COc1ccc(CN(C(=O)COc2ccccc2OC)C2CCS(=O)(=O)C2)cc1 (centres undefined) | -5.8% | -6.1% | . | -21.8% | -2.0%
CCCCNc1ccc2c3c(cccc13)C(=O)N(CCCC)C2=O | ? | ? | -5.7 | 25.1µM* | ?
CC1=CC(=O)C=C(C)C1=NOc1ccccc1[N+](=O)[O-] | ? | ? | -36.6* | -4.4% | ?
Cc1[nH]n(S(=O)(=O)Cc2ccccc2)c(=O)c1N=Nc1ccccc1Cl | -22.3% | 10.6% | 5.9 | -14.3% | 15.8µM*
C=CCn1c(SCC(=O)N(C(C)CC)C2CCS(=O)(=O)C2)nc2ccccc2c1=O (centres undefined) | . | . | . | -10.1% | .
CN(Cc1ccccc1)C(=O)c1ccc(NC(=O)Cc2ccc(NC(=O)C3CCCN(C(=O)CCc4ccccc4)C3)cc2)cc1 (centres undefined) | . | . | . | -21.8% | .
COC(=O)c1ccccc1NC(=O)c1sc2nc(C)cc(C)c2c1NC(=O)c1ccccc1Cl | -15.8% | -10.6% | . | ? | 5.3%
O=C(CSc1nc(=O)n(CCCN2CCOCC2)c2c1CCC2)Nc1ccccc1F | . | . | . | -10.9% | .
O=S(=O)(c1cccc2ccccc12)N1CCN(c2ccc(Cl)c(Cl)c2)CC1 | -18.4% | ? | . | -23.6% | 1.3%
Cn1c(=O)[nH]c(=O)c2c1nc([N+](=O)[O-])n2Cc1ccccc1 | -14.3% | ? | -45.4* | -18.9% | ?
CC[C@H](C)[C@@H]1NC(=O)[C@H]([C@@H](C)CC)NC(=O)[C@@H](CC(C)C)NC(=O)[C@H](Cc2ccccc2)NC(=O)[C@H](Cc2ccccc2)NC(=O)[C@@H]2CCCN2C(=O)[C@@H]2CCCN2C(=O)[C@H](C(C)C)NC(=O)[C@H](CC(C)C)NC1=O | . | . | . | -16.3% | .
CCOC(=O)c1c(/N=C/c2cccc([N+](=O)[O-])c2O)sc2c1CCC2 | -26.9% | -6.7% | -3.2 | -22.3% | 15.8µM*
Cc1ccc(NC(=O)c2nc(S(C)(=O)=O)ncc2N(Cc2ccco2)Cc2cccs2)cc1C | -9.8% | -14.1% | . | -11.8% | 4.9%
Oc1ccc(-c2nc(-c3ccccc3)c(-c3ccc(Br)cc3)[nH]2)cc1 | 8.91µM*[quencher] | ? | . | 11.8% | 28.2µM*
SMILES | Tau fluor counter | Tau FP inhib | FBPA coupling cs | USP1 inh | Tau ThT inhib
Cc1ccc(-n2ncc(C(=O)Nc3ccc4c(c3)OCO4)c2C2CCN(C(=O)OC(C)(C)C)CC2)cc1 | 12.6µM*[quencher] | -3.6% | . | -23.0% | ?
CN(C)Cc1cc(O)c(CN(C)C)cc1O | ? | ? | -31.8* | ? | 7.08µM*
CCOC(=O)/C(C#N)=C/c1cc2cc(C)c(C)cc2nc1Cl | -1.8% | 1.7% | -0.2 | -27.0% | -11.0%
COc1cc(CNc2ccc(N3CCN(C(C)=O)CC3)cc2)ccc1OCc1ccccc1 | ? | -14.7% | -3.7 | 1.5% | 3.98µM*
CC(=O)Nc1ccc(Nc2cc(C)nc3c(-c4ccccc4)c(C)nn23)cc1 | 14.1µM*[quencher] | 3.7% | 0.1 | -5.8% | ?
O=C(Oc1ccc([N+](=O)[O-])cc1)c1cccnc1 | -14.3% | 8.1% | -0.8 | -13.0% | ?
Cc1[nH]c2ccccc2c1N=Nc1ccccc1F | 12.6µM*[quencher] | ? | -1.4 | -25.0% | 12.6µM*
Oc1ccc(N=C/C=C/c2cccc(Br)c2)cc1-c1nc2ccccc2s1 | ? | -15.0% | -15.1 | ? | 6.31µM*
CC(=O)Nc1ccc(NC(=O)c2cccc3c2-c2ccccc2C3=O)cc1 | -9.4% | 9.1% | 3.8 | -13.3% | -14.8%
Nn1c(SCC(=O)Nc2ccc3c(c2)OCO3)nnc1-c1ccccc1 | -13.5% | 6.3% | 2.1 | 4.2% | ?
CCOc1ccccc1Oc1cn[nH]c1-c1ccc(OCC(=O)NN)cc1O | . | . | -2.9 | -15.3% | .
Oc1ccc(Nc2nc(-c3cccs3)cs2)cc1 | 11.2µM*[quencher] | 2.1% | -1.0 | -14.5% | ?
O=C(NCCCN1CCOCC1)c1ccc(Cl)c([N+](=O)[O-])c1 | . | . | . | 3.2% | .
Fc1cc(F)c2nc(Nc3nc4cc5c(cc4s3)OCO5)sc2c1 | 5.01µM*[quencher] | 4.2% | -3.3 | ? | ?
CN(C)C(=O)c1ccc2c(c1)N(CC(=O)NCc1ccccc1Cl)C(=O)C1CCCCN21 (centres undefined) | -2.8% | -4.1% | . | -20.0% | -1.6%
O=C(NCCc1ccccc1)C1CCCN1C(=O)Nc1ccc(Cl)cc1 (centres undefined) | . | . | 4.9 | -22.0% | .
Cc1ccc(Nc2nc(-c3ccccc3)nc3ccccc23)cc1 | 10µM*[quencher] | 17.8µM* | . | -29.4% | ?
Nc1ccc2c3c(cccc13)C(=O)N(c1ccccc1)C2=O | -13.2% | ? | 2.3 | ? | 9.0%
CCN1/C(=C/c2ccc3cccc(C)c3[n+]2CC)Sc2ccccc21 | 17.9% | ? | 5.3 | -19.3% | ?
CN(C(=O)c1coc(=O)c2ccccc12)c1ccccc1Cl | 2.6% | -5.5% | -0.9 | -20.4% | 5.3%
COc1cccc(Nc2nc(-c3cccs3)nc3ccccc23)c1 | ? | 25.1µM* | -1.0 | -22.4% | 9.6%

High-throughput results (PubChem)
